# Assay outcomes: PubChem BioAssay, National Center for Advancing Translational Sciences (NCATS)
# Only some compounds are listed: those with a hit (about 2.3% of all), similar ones and a draw of the others.
# AMA1-RON2 inh = qHTS for Inhibitors of AMA1-RON; Towards Development of Antimalarial Drug Lead: Primary Screen; Plasmodium falciparum AMA1 (3D7) - RON2 peptide interaction; Potency, µM (top dose mostly 58.2 µM), for the others: at the highest dose activity change, negative = inhibition, most hits filed as inhibitors; 0.2% of 360,000 active; AID 720542, 2013; AlphaScreen AMA1-biotinylated RON2 peptide binding;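 note: 0% = vehicle wells and -100% = peptide control; nearly all actives have a fitted effect of over 45% in size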
#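 AMA1 (3D7) with his tag at 25 nM final met compounds first, then biotinylated RON2 peptide at 25 nM; detection used donor plus acceptor beads, 10 µg/mL apiece, read by AlphaScreen after 30 min at room temperature.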
# AmpC inh detg = qHTS Inhibitors of AmpC Beta-Lactamase (assay with detergent); AID 485294, 2010; Potency, µM (top dose mostly 114 µM), for inactives: at the top dose activity change, negative = inhibition, hits mostly inhibitors; 0.041% of 370,000 active; P00811; AmpC hydrolysis of nitrocefin, absorbance 480 nm, 0.01% Triton;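 note: 0% = no-compound wells and -100% = no-enzyme wells; nearly all actives have a fitted effect of over 25% in size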
# Target sequence (P00811 whole entry, looked up): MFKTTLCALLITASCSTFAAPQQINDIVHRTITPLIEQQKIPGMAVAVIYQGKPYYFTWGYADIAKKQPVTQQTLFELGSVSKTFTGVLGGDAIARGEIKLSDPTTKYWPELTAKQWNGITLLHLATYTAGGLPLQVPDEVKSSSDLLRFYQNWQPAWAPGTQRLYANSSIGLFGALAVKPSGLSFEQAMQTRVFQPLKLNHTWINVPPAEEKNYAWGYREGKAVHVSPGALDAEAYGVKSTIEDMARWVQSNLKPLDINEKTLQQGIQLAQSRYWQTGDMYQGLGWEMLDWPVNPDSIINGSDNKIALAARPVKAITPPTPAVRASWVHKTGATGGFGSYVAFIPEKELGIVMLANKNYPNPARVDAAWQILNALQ
#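 AmpC (5.3 nM in the dispensed reagent) in 20 mM phosphate pH 7.0 with 0.01% (detergent screen) or 0.0001% Triton X-100 was preincubated with compounds for 15 min at room temperature. Nitrocefin was then added from an 800 uM solution, and hydrolysis was followed at 480 nm.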
# LASV entry inh = qHTS for Inhibitors of binding or entry into cells for Lassa Virus | Lassa virus pseudotype entry inhibition, cell reporter | Potency, µM (titrated, usually from 37.9 µM), inactives show at the highest dose activity change, negative = inhibition, actives largely listed as inhibitors | 1.2% of 300,000 active; calls by dose curve; tested in HEK293 cells; note: nearly all actives have a fitted effect of over 50% in size
# Marburg entry inh = qHTS for inhibitors of binding or entry into cells for Marburg Virus. Marburg virus pseudotyped entry inhibition, cell reporter. Potency, µM (titrated, usually from 37.8 µM), for the others: at the highest dose activity change, negative = inhibition, actives largely listed as inhibitors. 1.8% of 300,000 active. AID 540276, 2011; calls by dose curve; tested in HEK293 cells
# AmpC no deterg = qHTS Inhibitors of AmpC Beta-Lactamase (assay without detergent) | P00811 | AmpC nitrocefin hydrolysis, absorbance 480 nm, 0.0001% Triton | Potency, µM (titrated, usually from 57.1 µM), inactives show top-dose activity change, negative = inhibition, hits mostly inhibitors | 0.52% of 330,000 active;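 note: plate controls were no compound for no effect and no enzyme for full effect; nearly all actives have a fitted effect of over 20% in size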
#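 20 mM phosphate pH 7.0 + 0.01% (detergent screen) or 0.0001% Triton X-100; 5.3 nM AmpC reagent; cpd preinc 15 min RT; nitrocefin (800 uM stock) to start; A480 q20 s × 4 min; Activity was normalised to no-enzyme and no-compound control wells.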
# Active calls of the source: *; ? = inconclusive; · = not tested or not shown; ! = not active in a repeat; [ ] = another dose, or the depositor's remark. Unless noted, calls come from the whole dose curve; as a rule, active = well fitted curve in the direction sought with a large enough effect; inconclusive = small, poorly fitted or top-dose-only effect, or another doubt; inactive = no such curve, though single readings can be large; an effect the other way counts as inactive or inconclusive. Unless noted, % is set by controls: 0 for no effect and ±100 for the full control effect; potency is the fitted concentration of half-maximal effect.
SMILES,AMA1-RON2 inh,AmpC inh detg,LASV entry inh,Marburg entry inh,AmpC no deterg
CN(c1ccc(C(=O)Nc2ccc(F)cc2F)cc1)S(=O)(=O)c1ccccc1,-7.7%,2.9%,11.2µM*,-26.6%,-37.2%
COc1cc(/C=C2\C[C@H]3[C@@H]4CC=C5C[C@@H](N6CCCC6)CC[C@]5(C)[C@H]4CC[C@]3(C)[C@H]2O)cc(OC)c1OC,-14.8%,·,-28.3%,10µM*,·
COc1cccc(/C=N/NC(=O)c2c(-c3ccccc3)noc2C)c1OC,-0.3%,·,-5.3%,4.0%,·
CCCC(=O)OCc1cnc(C)c2oc(=O)c(C(=O)Nc3ccccc3)cc12,·,1.7%,10.8%[46.1 µM],·,·
Cc1ccc(C)c(-c2[nH]ncc2CN2CCCC(CO)(Cc3ccccc3C)C2)c1 (stereo not given),-14.1%,-6.2%,·,25.1µM*,67.0%
COc1ccc(/C=C/CN2CCCC(CO)(Cc3cccc(Cl)c3)C2)cc1 (stereo not given),-5.3%,5.2%,10µM*,6.31µM*,46.4%
CC(C)N1C/C(=C/c2ccsc2)C(=O)/C(=C/c2ccsc2)C1,-24.2%,-9.8%,3.98µM*,?,-16.9%
CCCCc1cc(=O)oc2cc(O)ccc12,10.8%,1.8%,-11.1%,-0.8%[46.1 µM],-18.1%
CCOC(=O)c1c(-c2ccc(C)o2)csc1NC(=S)NC(=O)c1cccs1,0.0%,-19.8%,23.1µM*,?,-49.5%
O=c1oc2ccccc2cc1-c1cn2ccccc2n1,27.2%,5.2%,1.78µM*,?,-20.2%
Cc1csc(SCC(=O)Nc2cccc3nsnc23)n1,82.8%,-1.3%,?,7.8%,0.224µM*
O=c1oc(-c2ccccc2)cc(Cl)c1Cl,-19.9%,-1.1%,?,11.2µM*,-15.5%
CCCCOc1ccc(NC(=O)CN2CCN(CC)CC2)cc1,-8.7%,1.7%,10.0%,-0.4%,-2.6%
CCc1ccc(NC(=O)CSc2nc(NS(=O)(=O)c3ccccc3)cc(=O)[nH]2)cc1,-13.1%,-7.1%,?,3.16µM*,-24.8%
O=C(Nc1ccc2c(c1)OCCO2)c1ccc(Br)s1,4.5%,-19.7%,5.62µM*,7.94µM*,-31.0%
CCc1ccc(N(C(=O)c2snc(C(N)=O)c2N)C(C(=O)NC2CCCC2)c2ccco2)cc1 (stereo not given),1.8%,0.4%,?,7.94µM*,-35.2%
Nc1cccc(-c2cn3ccsc3n2)c1,·,-4.8%,-20.2%[46.1 µM],·,·
O=C(Nc1ccc(Cl)cc1)c1cc2c(cc1O)[nH]c1ccccc12,-11.6%,?,?,7.94µM*,-59.9%
O=C(NCc1ccc(F)cc1Cl)c1ccc(CSCc2ccccc2Cl)o1,·,4.8%,-27.3%[46.1 µM],·,·
CCOC(=O)N1CCN(C2=C(NS(=O)(=O)c3ccc(NC(C)=O)cc3)C(=O)c3ccccc3C2=O)CC1,-26.2%,1.2%,·,·,3.8%
Cc1ccccc1Cn1cc(S(=O)(=O)c2ccc(F)cc2)c(=O)c2cc3c(cc21)OCO3,·,15.2%,1.0%[46.1 µM],3.9%[46.1 µM],·
Cc1cc(N/N=C/c2ccc(F)cc2)nc(-n2nc(C)cc2C)n1,61.7%,0.7%,?,?,104.7%
O=C(NCc1ccco1)C1CCN(c2nnc(-n3cccc3)s2)CC1,-4.9%,3.9%,·,·,0.794µM*
COc1cccc(CSc2nc(-c3ccccc3OC)nc3c2Cc2c(CO)cnc(C)c2O3)c1,·,-0.7%,?,·,·
Nc1ccccc1C=C1Cc2ccccc2C1=O,21.0%,·,?,7.94µM*,·
COc1ccccc1NS(=O)(=O)c1cccc(NC(=O)c2cncc(Br)c2)c1,31.6%,·,?,3.55µM*,-24.5%
Cc1ccc(C)c(-n2c3nc(=O)[nH]c(=O)c-3cc3cc([N+](=O)[O-])ccc32)c1,9.8%,2.6%,3.16µM*,?,-13.6%
CN1C/C(=C/c2cccnc2)C(=O)/C(=C/c2cccnc2)C1,25.1%,-6.8%,?,1.78µM*,-12.9%
C=C(C)C1CC=C(C)/C(=N/NC(=O)COc2ccc(C)cc2)C1 (stereo not given),9.5%,0.7%,-0.4%,?,-10.3%
